SARS PLpro yeast: inhibitors of SARS-CoV papain-like protease in yeast. 0.19% of 330,000 active. Potency, µM (top dose mostly 32.9 µM), without a hit: at the top dose activity, positive = growth rescue, actives largely listed as activators. S. cerevisiae expressing SARS-CoV PLpro, growth rescue. AID 485353; calls by dose curve; further: potency means the concentration at half of the fitted maximal effect; 0% is about no effect; nearly all actives have a fitted effect of over 55% in size
Pf growth 96h: P. falciparum growth inhibition at 96 hour, primary screen for plastid delayed-death inhibitors | P. falciparum luciferase reporter growth, 96 h | Potency, µM (doses to about 28.7 µM), for the others: at the top dose activity change, negative = inhibition, actives largely listed as inhibitors | 6.9% of 320,000 active; further: potency means the concentration at half of the fitted maximal effect; on the % scale 0 is the no-effect control and ±100 the full control effect
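96 h incubation, 37 C, 5% CO2, of luciferase-reporter P. falciparum-infected RBCs (2% hematocrit, 0.05% parasitemia final) with test compounds; endpoint luminescence.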
Pf growth 48h: inhibits P. falciparum growth in the first generation, 48 h | P. falciparum luciferase growth in erythrocytes, 48 h | Potency, µM (highest dose often 28.7 µM), inactives show at the top dose activity change, negative = inhibition, usual class: inhibitors | AID 504832 | 5.9% of 310,000 active; further: potency means the concentration at half of the fitted maximal effect; on the % scale 0 is the no-effect control and ±100 the full control effect
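First compound was added to culture medium, then infected red cells at 0.1% parasitemia and 2% hematocrit (final). After incubation at 37 C under 5% CO2, luciferase detection reagent was dispensed and light output recorded.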
Shiga inhibitor: inhibitors of Shiga toxin in Vero cells; Vero cells, Shiga toxin protein synthesis inhibition reporter; inhibition, % at 38.7 µM; 9.2% of 290,000 active; in the data active means inhibition mostly above about 28%, no sharp cut-off; inactive means mostly below about 43%; further: 0% is about no effect
NS1 function inh: inhibitors of influenza NS1 protein function. Potency, µM (titrated, usually from 46.1 µM), for the others: at the highest dose activity, positive = more growth. AID 2326. 0.4% of 270,000 active; calls by dose curve; further: potency means the concentration at half of the fitted maximal effect; actives are rising curves; nearly all actives have a fitted effect of over 50% in size
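OD600 was taken as the measure of yeast growth restored by compound in an NS1-expressing S. cerevisiae strain. Cells had been washed out of glucose medium and diluted 1:100 into galactose -URA medium, pH 6.0.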
CHX counter: counter-screen for Shiga toxin inhibitors: cycloheximide protein synthesis inhibition; cell reporter, cycloheximide protein synthesis inhibition counterscreen; max response, %; 12% of 300,000 active; AID 2314; in the data active means max response mostly above about 13%, no sharp cut-off; inactive means mostly below about 14%; further: read at 38.3 µM for the half of the compounds with a filed dose; 0% is about no effect
* marks the source's active call; other numbers are inactive results; i = inactive; ? = inconclusive; · = not tested or not shown; + = active, no number; [ ] = another dose, or the depositor's remark. Hits are enriched below; roughly 21% of the tested compounds scored in any of these assays. Unless noted, the call rests on the fitted dose curve; in most records, active means well fitted inhibition curve with a large enough effect; inconclusive means small, poorly fitted or top-dose-only effect, or another doubt; inactive means no such curve, though single readings can be large or run the other way.

SMILES | SARS PLpro yeast | Pf growth 96h | Pf growth 48h | Shiga inhibitor | NS1 function inh | CHX counter
COC(=O)CSc1ccnc2cc(Cl)ccc12 | -0.4% | 6.7% | 35.4% | 27.8 | -5.3% | 11.6
CCOC(=O)C1CCCCN1C(=O)c1ccc2nc(Cc3ccc(OC)cc3)oc2c1 (stereo not drawn) | 1.7% | ? | ? | 12.3 | -11.1% | 5.6
CCCc1nn(C)c(C(=O)Nc2ccc3ccccc3c2)c1Cl | -10.4% | 112.0% | 67.3% | 53.7* | -20.6% | 49.2*
Cc1ccccc1CNS(=O)(=O)c1c(C(=O)N2CCCC2)c(C)n(C)c1C | -1.8% | -29.9% | 17.0% | -3.1 | 14.1% | 4.9
COc1cc(C(=O)NC2CCCc3ccccc32)ccc1OCC(=O)Nc1ccc(F)cc1 (stereo not drawn) | -11.9% | 13.1µM* | ? | -5.4 | -4.4% | -2.3
CC1(C)CC(=O)c2cc(OCC(=O)NCCN3CCCc4ccccc43)ccc2O1 | 6.3% | -35.5% | -22.2% | -12.7 | -3.0% | -3.1
CCc1[nH]nc(C(=O)N2CCCC(Nc3cccc(F)c3)C2)c1C (stereo not drawn) | 0.5% | 11.2% | 34.6% | 65.7* | -1.3% | 30.6*
Nc1nc(SCc2ccc(Cl)cc2)ns1 | -7.9% | ? | 49.9% | 68.0* | -67.5% | 37.9*
Fc1ccc2nc(N3CCCC3)sc2c1 | 2.3% | 199.5% | 205.7% | 84.7* | · | 44.1*
CCC(C(=O)Nc1ccncc1)c1ccccc1 (stereo not drawn) | -23.8% | 26.3% | 4.65µM* | -6.5 | 2.5% | -2.0
COc1ccc(/C=C/C(=O)Nc2ccccc2C(N)=O)cc1S(=O)(=O)N1CCOCC1 | 0.8% | 4.15µM* | ? | · | · | ·
CC(=O)Oc1ccc(OC(C)=O)c(SCCCCCN2CCOCC2)c1 | -0.2% | 7.38µM* | 5.22µM* | 26.0 | -2.9% | 6.8
Cc1c(CCO)c(=O)n(-c2ccccc2)n1S(=O)(=O)c1ccc(Cl)cc1 | 5.4% | · | 1.3% | -13.3 | 2.8% | -2.3
N/C(=N\O)c1ccc(N2CCN(c3ncccc3C(F)(F)F)CC2)nc1 | 0.0% | 197.8% | 285.3% | 73.5* | -2.9% | 38.7*
COc1ccc(S(=O)(=O)N2CCC(n3cnc4cc(C(F)(F)F)ccc43)CC2)cc1 | -10.2% | -5.6% | 5.22µM* | -11.9 | -59.1% | -2.4
COc1ccc(-n2nc(C(=O)NCC(=O)Nc3cc(OC)c(OC)c(OC)c3)c3ccccc3c2=O)cc1Cl | -0.2% | 11.2% | ? | -6.8 | 3.8% | -0.9
COc1ccc(-c2cn(-c3ccc(Br)cc3)c3[n+]2CCS3)cc1 | -3.1% | ? | 1.04µM* | -9.0 | 0.8% | -1.6
COc1ccc(N2CC(C(=O)Nc3ccncc3)CC2=O)cc1 (stereo not drawn) | 1.0% | -14.0% | -0.6% | 2.5 | 3.1% | -0.9
Cc1ccc(S(=O)(=O)NCCC(=O)NC2CCCCCC2)cc1 | -4.8% | -4.6% | -5.6% | · | · | ·
O=C(Nc1cccnc1)c1sc2cccc(F)c2c1Cl | -2.3% | ? | 35.4% | 47.4* | -7.8% | 38.2*
CN1CCN(CCCNc2nc3ccccc3c3nc(-c4ccccc4)nn23)CC1 | · | · | · | · | -2.9% | ·
COc1cc(OC)cc(C(=O)NNC(=O)CCNC(=O)c2ccc(Br)cc2)c1 | 0.5% | · | · | · | · | ·
CC(=O)Nc1ccc(C(=O)Nc2cc(C(F)(F)F)ccc2-n2cnc3ccccc32)cc1 | 17.5% | 28.7% | -0.3% | -8.4 | -1.3% | -0.7
Cc1ccc(NC(=O)c2cc(-c3cccs3)on2)cc1 | 3.9% | 12.0% | 145.2% | 130.6* | 1.9% | 38.2*
COc1cc2c(C)nc3c(cnn3-c3ccccc3)c2cc1OC | -0.4% | 26.9% | 15.6% | 24.0 | -1.6% | 3.0
SMILES | SARS PLpro yeast | Pf growth 96h | Pf growth 48h | Shiga inhibitor | NS1 function inh | CHX counter
CC1CC(O)CC(C)(C)C1 (stereo not drawn) | · | -24.0% | -7.1% | · | · | ·
COc1ccc(C(=O)N/N=C/c2ccc(OC)c(COc3ccc(F)cc3)c2)cc1 | 21.5% | ? | ? | 13.3 | -10.0% | 18.7
FC(F)(F)c1cccc(Cc2noc(CN3CCCC(OCc4ccccn4)C3)n2)c1 (stereo not drawn) | 0.1% | 14.7µM* | -3.1% | -1.4 | -6.7% | 1.7
CC(NC(=O)NC(=O)c1cccc([N+](=O)[O-])c1)C1CC1 (stereo not drawn) | 2.9% | 22.4% | 10.4µM* | 14.2 | 5.6% | 6.7
CCOc1ccc(Nc2ncnc3c2cnn3-c2ccccc2)cc1 | 2.0% | -4.7% | 42.9% | 2.7 | -38.9% | -2.8
O=C(O)c1ccc2c(=O)n3cc(C(=O)c4ccccc4O)cc(Cl)c3nc2c1 | 0.3% | ? | -6.5% | -1.6 | ? | 34.1*
O=C1CC2(CCN(C(=O)C(=O)c3c[nH]c4ccccc34)CC2)Oc2ccccc21 | -13.0% | ? | ? | -6.3 | -0.3% | -2.7
COc1ccc(-c2cc(C(F)(F)F)nc(S(=O)(=O)CCCC(=O)Nc3cccc(O)c3)n2)cc1OC | -1.9% | -3.7% | ? | -15.2 | · | 1.9
Cc1ccc(C2CC(c3ccc(C)cc3)n3nc(N)nc3N2)cc1 (stereo not drawn) | -4.1% | -6.4% | -2.9% | 15.6 | 6.7% | -3.8
CCN1CCN(C(=O)c2ccc3c(=O)n(CCc4ccccc4)c(=O)[nH]c3c2)CC1 | 1.6% | -33.0% | 26.6% | 59.0* | 16.1% | 20.3*
CC(C)C(=O)Nc1nc2cc3c(cc2s1)OCO3 | -9.7% | 95.9% | 106.8% | 76.8* | 0.8% | 26.1*
O=C1CCc2cc(S(=O)(=O)NCCC(=O)N3CCN(c4cccc(Cl)c4)CC3)ccc2N1 | -4.3% | 10.4µM* | ? | 1.6 | -5.6% | -0.3
CC(C)c1ccc(C(=O)NC2=NCCS2)cc1 | -6.4% | 16.0% | 221.7% | 63.3* | 8.1% | 53.4*
Cc1ccccc1Nc1ncnc2c1cnn2-c1ccccc1 | -15.6% | 2.9% | -16.4% | 69.7* | -139.4% | 47.7*
CCc1ccc(OCC(=O)NC(=S)Nc2ccc(F)cc2)c(Br)c1 | 2.4% | 44.6% | 21.6% | -5.5 | 7.1% | 3.5
CCN1C(=O)[C@@H]2[C@@H](c3ccc(-c4cccc(Cl)c4)c(OC)c3)N3CCCC[C@@]3(C(=O)OC)[C@@H]2C1=O | 0.7% | 3.7µM* | 10.4µM* | · | · | ·
O=Cc1cn(-c2ccccc2)nc1-c1ccc(F)cc1 | 4.1% | ? | 30.2% | 16.1 | -3.5% | +
Cc1cc(-c2ccco2)n2c(nc3ccccc32)c1C#N | 5.2% | 68.7% | 11.7µM* | -21.9 | 2.7% | -5.2
CCC(=O)c1ccc(/C=C/c2nc3ccccc3n2C)o1 | -9.7% | ? | i | 66.7* | · | 29.9*
COc1ccc(CCC(=O)Nc2cc(Cl)ccc2N2CCN(C)CC2)cc1 | -7.0% | 4.65µM* | 7.38µM* | -27.3 | 11.1% | -2.2
c1cc(CN2CCCNCCNCCCNCC2)ccc1CN1CCCNCCNCCCNCC1 | · | · | · | -8.3 | · | -2.7
CCOc1ccc2[nH]c3c(c2c1)CNCC3 | 1.3% | 0.9% | ? | -2.2 | 8.3% | -1.2
Cc1ccc(NC(=O)CCc2c(C)nn(-c3ccc(N4CCOCC4)nn3)c2C)cc1F | 5.8% | ? | 1.8% | 68.5* | 11.4% | 40.7*
O=C(CCS(=O)(=O)c1ccc(Cl)cc1)NC1CCCC1 | 1.3% | · | · | · | · | ·

Source: PubChem (National Center for Advancing Translational Sciences (NCATS))
